In PubChem BioAssay (EPA / NIEHS):
Inconclusive results are not listed. The source made the active and inactive calls. How the source made its calls: active means hit-call score of the fitted dose curve at least 0.9, where 1 is the maximum; inconclusive means response in the unintended direction; inactive means score below 0.9.

Each molecule was assayed on ABC Transporter (ABCB11), ABCB11 (gene 8647) (assay: CLD_ABCB11_6hr: CellzDirect (CLD) Gene Expression Assay for ABC Transporter (ABCB11) at 6 hours (AID 2283675);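 further: hits raise ABCB11 mRNA level so AC50 marks induction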).
Description: CLD_6hr is a cell-based, multiplexed-readout assay that uses hepatocyte, a human liver primary cell, with measurements taken at 6 hours after chemical dosing in a 96-well plate.CLD_ABCB11_6hr is one of 16 assay component(s) measured or calculated from the CLD_6hr assay. It is designed to make measurements of mRNA induction, a form of inducible reporter, as detected with chemiluminescence signals by Quantitative Nuclease Protection Assay (qNPA) technology.Data from the assay component CLD_ABCB11_6hr was analyzed at the endpoint, CLD_ABCB11_6hr, in the positive analysis fitting direction relative to DMSO as the negative control and baseline of activity. Using a type of inducible reporter, gain-of-signal activity can be used to understand changes in the reporter gene as they relate to the gene ABCB11. Furthermore, this assay endpoint can be referred to as a primary readout. To generalize the intended target to other relatable targets, this assay endpoint is annotated to the transporter intended target family, where subfamily is ABC transporter.
Human hepatocyte cultures were treated daily for two consecutive days with fresh dosing solutions containing appropriate concentrations of the 320 ToxCast chemicals (chemical identities were blinded to CellzDirect and other ToxCast collaborators), vehicle control (0.2% DMSO), and positive control inducers as summarized in Table 1. Due to the large number of treatment groups and chemicals examined, the ToxCast chemicals were divided into two groups (spanning two independent cultures of hepatocytes from separate donor preparations (Hu778: ToxCast plates 1 and 2; Hu776: ToxCast plates 3 and 4). Each preparation of human hepatocyte cultures was treated with respective vehicle control, medium only control, set of six positive controls/reference chemicals for the five hepatic receptor pathways, and a subset of eight of the ToxCast chemicals (indoxacarb, pyrithiobac-sodium, norflurazon, cyhalofop-butyl, methomyl, thiram, acetochlor, and propiconazole). These replicate data, coupled with internal replicates designed within the blinded ToxCast chemical library, provided additional data to evaluate interindividual differences between hepatocyte preparations and their potential impact on chemical profiles.Cell morphology and integrity were evaluated using phase-contrast microscopy as an indicator of hepatocyte cell health (Tyson & Green, 1987). Cultures for each treatment group (i.e., media, vehicle [0.2% DMSO], positive control inducers [multiple concentrations], and the ToxCast chemicals [multiple concentrations]) were observed and cell morphology was assessed relative to vehicle control cultures at each harvest time point (0, 6, 24, or 48 h). […] Images were evaluated at the conclusion of the study to assess changes in cell integrity and account for the effects of chemical exposure on uncharacteristic changes in concentration-dependent gene expression profiles. The results from these determinations of apparent cytotoxicity were annotated (yes/no) alongside the corresponding qNPA data for reference.At the conclusion of each treatment period, hepatocyte cultures (96-well) were washed with 1 volume of HBSS, lysed by addition of 25 ul ArrayPlate lysis buffer (HTG, Tucson, AZ), and 70 ul/well of Denaturation Oil, denatured by incubation at 95C for 10 min, and frozen at approximately -70C until analysis by nuclease protection assay (qNPA) (Roberts et al., 2007). For qNPA analysis, cell lysates were thawed at 50C for approximately 30 min, qNPA probes were added, and samples were incubated at 95C for 10 min to begin the detection process by denaturing the target RNA, dissociating the duplexes and secondary structure hybridization. At the conclusion of the hybridization period, S1 nuclease reagent was added to each sample to digest all nonprotected nucleotides at 50C for 60-90 min. […]

| SMILES | outcome |
| --- | --- |
| CCC(O)=C1C(=O)CC(C(=O)O)CC1=O (centres undefined) | inactive |
| COC(=O)c1ccc(I)cc1S(=O)(=O)NC(=O)Nc1nc(C)nc(OC)n1 | inactive |
| CCCCC(CC)COC(=O)c1ccccc1C(=O)O (centres undefined) | inactive |
| CSC(=O)c1cccc2nnsc12 | inactive |
| C#CCOC(=O)[C@@H](C)Oc1ccc(Oc2ncc(Cl)cc2F)cc1 | inactive |
| CCCCC(CC)CN1C(=O)C2C3C=CC(C3)C2C1=O (centres undefined) | inactive |
| S=C([S-])NCCNC(=S)[S-].[Mn+2] | inactive |
| CCC(C)OC(=O)N1CCCCC1CCO (centres undefined) | inactive |
| CC1(C)C(C=C(Cl)Cl)C1C(=O)OCc1cccc(Oc2ccccc2)c1 (centres undefined) | inactive |
| CC(C)(c1ccc(O)cc1)c1ccc(O)cc1 | inactive |
| CCCOC(=O)c1ccc(C(=O)OCCC)nc1 | inactive |
| CCCCOC(=O)[C@@H](C)Oc1ccc(Oc2ccc(C(F)(F)F)cn2)cc1 | inactive |
| COC(=O)c1ccccc1S(=O)(=O)NC(=O)Nc1nc(OC(F)F)cc(OC(F)F)n1 | inactive |
| CCCCCOC(=O)COc1cc(N2C(=O)C3=C(CCCC3)C2=O)c(F)cc1Cl | inactive |
| CCOC(=O)NCCOc1ccc(Oc2ccccc2)cc1 | inactive |
| COc1c(Cl)ccc(Cl)c1C(=O)O | inactive |
| CCSC(=O)N(CC(C)C)CC(C)C | inactive |

| SMILES | outcome |
| --- | --- |
| c1ccc(Nc2ccccc2)cc1 | inactive |
| CN(C)C(=O)Nc1ccc(Cl)c(Cl)c1 | inactive |
| S=C(S)NCCNC(=S)S.[Mn+2].[S-]C([S-])=NCCN=C([S-])[S-].[Zn+2] | inactive |
| COC(=O)c1ccccc1C(=O)O | inactive |
| CCN(Cc1c(F)cccc1Cl)c1c([N+](=O)[O-])cc(C(F)(F)F)cc1[N+](=O)[O-] | inactive |
| CCNc1nc(N)nc(Cl)n1 | inactive |
| CCOC(=O)[C@H](C)Oc1ccc(Oc2nc3ccc(Cl)cc3o2)cc1 | inactive |
| O=C(Nc1ccc([N+](=O)[O-])cc1Cl)c1cc(Cl)ccc1O | inactive |
| COc1nc(C)nc(NC(=O)NS(=O)(=O)c2ccccc2OCCCl)n1 | inactive |
| OB(O)O | inactive |
| CCOC(=O)C(C)Oc1ccc(Oc2nc3ccc(Cl)cc3o2)cc1 (centres undefined) | inactive |
| COC(=O)c1cccc(C)c1S(=O)(=O)NC(=O)Nc1nc(OCC(F)(F)F)nc(N(C)C)n1 | inactive |
| N#CSCSc1nc2ccccc2s1 | inactive |
| Oc1ccc(C(c2ccc(O)cc2)C(Cl)(Cl)Cl)cc1 | inactive |
| CCCCOC(=O)C(C)Oc1ccc(Oc2ccc(C(F)(F)F)cn2)cc1 (centres undefined) | inactive |
| CCCN(CCC)c1c([N+](=O)[O-])cc(C(F)(F)F)c(N)c1[N+](=O)[O-] | inactive |
| CCCOC(=O)NCCCN(C)C | inactive |
